Data: the OligoGym collection

Biological target: GRK1
Assay: pooled miR-30 sensor sort-seq; sequence = guide strand
Details: shRNA
Further: reference of the scale not given here.

| Sequence | sensor-assay potency score (higher = more potent) |
| --- | --- |
| TTGTCCAGCAGCACGTTCTCGG | -0.903 |
| TTAAGGTCCTTGAAGAGGGGGT | 0.091 |
| TTGTCGCAGGTCTCATCTCTGA | -1.13 |
| TAAACTTCGCCACTATCCCCTC | -0.678 |
| TTTGCGTAGACAGTTTTGGAGT | -0.657 |
| TTCTTGTTCAGCTTCTTGCAGG | -0.533 |
| TAGACAGTTTTGGAGTCTGGGA | -1.3 |
| TTGTTCAGCTTCTTGCAGGCAT | 0.349 |
| TTAAACTTCGCCACTATCCCCT | 0.34 |

Biological target: GRSF1
Assay: as above
Details: shRNA

| Sequence | sensor-assay potency score (higher = more potent) |
| --- | --- |
| TTTCTTCTTCTAAACAGTCCAC | -0.0512 |
| TTCTTCTAAACAGTCCACTATG | -0.687 |
| TTCTTCTTCTAAACAGTCCACT | -0.559 |
| TCTGCTTGGAAATATCTCGATG | -0.758 |
| TTCATGTTCTTCAAAGACCATT | -0.97 |
| TAGCAGTAGGAAAAGATGCGAT | -0.689 |
| ATGTATTCCATTCTCACCGTTG | -1.12 |
| TCGATTACCAATTTCTTCCCTG | -0.139 |
| TAAGGCTTTCTGCACATCCTGC | -0.572 |
| TTGAGCATCGCTGCAACAGCAT | -0.486 |
| TATACTTCCACATACCGCTGGC | -0.174 |
| TTATATACTTAGCAGTAGGAAA | -1.31 |

Biological target: GSTO1
Assay: as above
Details: shRNA

| Sequence | sensor-assay potency score (higher = more potent) |
| --- | --- |
| TTTTCTTAAAGAACCACTCAGG | -0.256 |
| AACTCTAAGATCATCTTCTGGC | -0.0597 |
| TGAGACTGTGGGATCTTCCTTC | 0.458 |
| TCTAATAAAGCTTCCTACCAAG | -0.981 |
| TTATTAGTCAGAACCTCCTCTA | -0.622 |
| TAGAGATAGAATTGCCACCAAA | -1.16 |
| TATTAGTCAGAACCTCCTCTAG | -0.847 |
| ATATTGATGACTTCATGCCTGA | -0.0136 |
| TAACTTCATTGCTTCCAGCCGT | -0.351 |
| TTTCTCACTAGTAAGCAGGGCT | 0.254 |
| TAGGCCAGCATAGTCTTCTTTA | -0.878 |
| TCTAAGATCATCTTCTGGCAAG | -0.832 |

Biological target: GTF2H5
Assay: as above
Details: shRNA

| Sequence | sensor-assay potency score (higher = more potent) |
| --- | --- |
| TACAGCAGAAACTGCTTCATGG | -0.967 |
| ATCAATGTCTTGAATGATGAAC | -1.38 |
| TAATTCACCCACTCGCTCCTGG | 0.481 |
| TATTACAAAGACGTGAGTGTCA | 0.236 |
| AATGATGAACTTCTTCCCCAGG | -1.25 |
| TTAATTCACCCACTCGCTCCTG | -0.542 |
| TCTTGAATGATGAACTTCTTCC | -0.75 |
